# Test results: PubChem BioAssay (NCI)
# This is part of a sample that, as a whole, favours compounds with a hit. Of some 79,000 tested, about 15% had one in any assay. Unmarked numbers belong to inactive results. Activity calls are given as the source filed them. No stated cut-off is given here; in the data, active means growth inhibition above about 70%; inactive means the rest.
# Key:
# [1] = NCI Yeast Anticancer Drug Screen. Data for the rad50 strain (AID 155);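 further: 0% = growth of vehicle-only cultures of the same strain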; conditions: S. cerevisiae rad50 strain growth inhibition; at 50.0 µM; stronger effect = higher value
# Summary of the method: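 Cells are treated with compound, grown, and their growth is then scored against vehicle-only cultures of the same repair-deficient yeast strain.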
# [2] = NCI Yeast Anticancer Drug Screen. Data for the mec2-1 strain (AID 157); conditions: S. cerevisiae mec2-1 strain, at 50.0 µM, stronger effect = higher value
# Summary of the method: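 Readout is yeast growth inhibition, normalised to vehicle-treated controls, in the mec2-1 strain exposed to compound.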
# [3] = NCI Yeast Anticancer Drug Screen. Data for the sgs1 mgt1 strain (AID 161);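 further: 0% = growth of cultures given vehicle only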; conditions: S. cerevisiae sgs1 mgt1 strain, at 50.0 µM, stronger effect = higher value
# Summary of the method: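 Yeast cells carrying a defined DNA-repair defect were exposed to test compounds. Growth inhibition was measured relative to vehicle-treated controls.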
# [4] = NCI Yeast Anticancer Drug Screen. Data for the cln2 rad14 strain (AID 165);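 further: 0% = growth equal to vehicle treated cultures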; conditions: S. cerevisiae cln2 rad14 strain, at 50.0 µM, stronger effect = higher value
# Summary of the method: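 Relative to vehicle controls, growth inhibition of compound-treated cln2 rad14 yeast was recorded.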
# [5] = NCI Yeast Anticancer Drug Screen. Data for the bub3 strain (AID 167); conditions: S. cerevisiae bub3 mutant strain, at 50.0 µM, stronger effect = higher value
# Summary of the method: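 Part of a panel of yeast mutants defective in DNA damage repair or cell cycle regulation. Each strain is grown with compound, and inhibition is calculated relative to solvent-treated cultures.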
# [6] = NCI Yeast Anticancer Drug Screen. Data for the mlh1 rad18 strain (AID 175); conditions: S. cerevisiae mlh1 rad18 strain growth inhibition; at 50.0 µM; stronger effect = higher value
# Summary of the method: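 Test agents were incubated with a yeast strain of defined genotype (DNA damage repair defect). Inhibition of growth was derived by comparison with vehicle-exposed cultures.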
SMILES,growth inhibition [1],growth inhibition [2],growth inhibition [3],growth inhibition [4],growth inhibition [5],growth inhibition [6]
CCCCCCCCCCC/C=N\[N+](C)(C)C,98.3% (active),99.3% (active),98.7% (active),96.8% (active),98.8% (active),98.2% (active)
ClC1(c2ccccc2)c2ccccc2C(Cl)(c2ccccc2)c2ccccc21 (stereo not drawn),17.9%,0.1%,-6.7%,-3.8%,12.2%,27.9%
NC(=O)Cc1ccccn1,5.05%,-2.6%,2.95%,-8.15%,5.25%,1.4%
CCNCc1ccccc1,-18.2%,-0.25%,-22.1%,-66.5%,-10.9%,-18.8%
CNc1ccn(C2OC(CO)C(O)C2O)c(=O)n1 (stereo not drawn),-9.5%,-7.5%,-2.05%,11.9%,10.1%,8.25%
O=C1CCC(=O)N1CC1CC2CCC1C2 (stereo not drawn),40%,4.15%,22.2%,23.8%,4.4%,36%
O=C1c2ccccc2-c2ccc(N=Cc3cccs3)cc21,30.9%,-5.65%,-3.35%,9.4%,33.5%,11.7%
O=C1C=CC(n2cc(F)c(=O)[nH]c2=O)O1 (stereo not drawn),27.1%,44.2%,44.9%,12.9%,9.3%,-43.9%
Cc1cc(Br)cc(C)c1NC(=O)C(=O)C(C(=O)c1ccncc1)C1OC(=O)c2ccccc21 (stereo not drawn),-12.6%,-31.1%,-51.9%,15.8%,16.2%,-7.35%
COc1ccc(C(=O)c2ccc(C(=O)O)cc2)c(OC)c1,-5.4%,-17.5%,-14.6%,-48.6%,5.95%,-27.6%
CC(C)CN(CC#N)CC(C)C,-31.8%,-26.9%,-34.5%,15.1%,-49.1%,-50%
C=C1CCC/C(=N\Nc2ccc([N+](=O)[O-])cc2[N+](=O)[O-])C12CCCC2,-2.45%,3.45%,-4.65%,-11.6%,1.15%,-1.35%
C/C(NN(C)C)=C(\C#N)C(=O)/C=C/c1cccs1,25.2%,1.75%,38.5%,25.9%,18.1%,18.8%
O=C(Nc1ccc(Cl)c([N+](=O)[O-])c1)Oc1ccc2ccccc2c1,14.6%,3%,8.15%,11.9%,23.4%,10.7%
NNC(=O)CC(=O)N(C(=O)/C=C/c1ccccc1)c1ccc(Cl)cc1,-11.9%,-16.9%,15.1%,24%,-14.5%,19.4%
Cn1c(=O)c2[nH]c(SCCc3ccccc3)nc2n(C)c1=O,0.65%,0.05%,6.15%,-39.1%,10.3%,-2.75%
C(=N\NC1=NCCN1)/c1ccccc1,-1.35%,-9.05%,5.6%,-36.8%,-7.4%,13.3%
COC(=O)CCS/C=C/C(=O)O,11.1%,-8.6%,-2.4%,-34.4%,4.25%,4.35%
CC1(CCOCc2ccccc2)NC(=O)N(CCC#N)C1=O (stereo not drawn),6.9%,-9.65%,-4.6%,-10.2%,2.55%,12.6%
COc1cc(/C=C/C(=O)Oc2ccccc2)ccc1C(=O)O/C=C/c1ccccc1,3.65%,-4.7%,1.85%,21.4%,-5.15%,13.5%
NC(=O)N/N=C/c1ccccc1O,28.8%,11.2%,15%,5.95%,-1.2%,6.75%
CCN(CC)Cc1c(C)cccc1O,-4.65%,-4.35%,-27.8%,-49.5%,-0.45%,-16.4%

SMILES,growth inhibition [1],growth inhibition [2],growth inhibition [3],growth inhibition [4],growth inhibition [5],growth inhibition [6]
CC(=O)NS(=O)(=O)c1ccc(N=C=S)cc1,-7.25%,1.85%,-12.8%,-19.4%,-2.9%,-1.05%
NCC1CCCCO1 (stereo not drawn),7%,5.1%,14.2%,-4.1%,-16.7%,-4.65%
S=C(N/N=C1\CSCc2ccccc21)Nc1cc(Cl)ccc1Cl,11.9%,-4.45%,6.05%,10.2%,23.9%,0.5%
CCCN=C(C)C(C)=NCCC,-18.7%,-15.1%,-15.1%,-11%,-19.4%,-11.3%
Cc1cc(S(=O)(=O)NC(=NCC(=O)NN)NN)c(S)cc1Cl,-9.85%,2.65%,-16.6%,-6.95%,1.3%,15.4%
CC(=O)c1cc(CC2Cc3cc4c(cc3C2=O)CCC4)cc2c1CCC2 (stereo not drawn),-37.5%,-36.1%,-14.2%,9%,-6.45%,-4.85%
O=C(COc1ccc(Cl)cc1)Nc1ccccc1Br,11%,12.1%,7.35%,9%,33.7%,-4.55%
CSC1=Nc2ccccc2N=C(c2ccccc2)C1,41.9%,-10.8%,52%,9.05%,44.8%,23.3%
CCOCCC(C)(OCC)OCC,-11.8%,-36.1%,-7%,15.7%,-3.65%,-5.3%
CC1C[C@]2(C)C(=NCCN)Nc3ccccc3[C@@H]2N(C)c2ccccc21 (stereo partly drawn),-14.4%,-25.6%,-10.8%,-28.6%,-13.2%,13.3%
CC(C)/C=C(/CC(C)C)C(CCC(=O)Nc1ccccc1)C(=O)Nc1ccccc1 (stereo not drawn),7.9%,27.7%,4.1%,10%,1.8%,35.2%
O=C(O)CC(NC(=O)c1cnc2ccccc2n1)C(=O)O (stereo not drawn),-3.65%,-9.85%,4.3%,-17.1%,12.7%,-1%
COC(=O)CC(=O)/C(=C/C(C/C=C(\C(=O)CC(=O)OC)C(=O)OC)OC)C(=O)OC (stereo not drawn),40.1%,22.8%,8.9%,18.8%,3.85%,32.3%
COc1ccccc1NC(N)=S,-9.1%,-8.5%,5.65%,3.25%,-4%,-26.9%
CCCCCCCS(=O)(=O)CCCCC(=O)O,-17.4%,-5.85%,-7%,-3.35%,6.7%,-9.5%
OCc1cccc(F)c1,-15.4%,-42.6%,-31.4%,8.1%,-21.4%,-5.35%
Nc1c(Cl)cc2c(c1Br)C(=O)c1ccccc1C2=O,13.7%,-3.5%,1.1%,23.4%,11.9%,19.5%
CCCC(=O)c1ccc2c(c1)CCc1cc(O)ccc1-2,13.8%,1.35%,12.3%,-5.05%,23.4%,1.6%
CC1CC(O)CC(C)(C)C1.CC1CC(O)CC(C)(C)C1.CC1CC(O)CC(C)(C)C1.CC1CC(O)CC(C)(C)C1.[Ti] (stereo not drawn),13.9%,-4.65%,23.2%,15.1%,32.5%,31.9%
OC1CCCN(Cc2ccccc2)C1 (stereo not drawn),9.3%,-15.7%,8.55%,4.5%,11.3%,7.35%
CC(=O)c1sc(/N=C\c2c(O)c3ccccc3oc2=O)nc1C,-53.5%,-49.6%,-40.2%,-3.25%,-36.2%,-33.8%
